From the supplement of paper PMC11732987, “Enantioselective OTUD7B fragment discovery through chemoproteomics screening and high-throughput optimisation” (Communications Chemistry, 2025)

Columns and labels:
Assay in all cases: log2 ratio of Biotin-Ahx-Ub-VS probe labelling (fragment/DMSO); higher = less target engagement (more negative = stronger competition), active = hit call of the paper (q ≤ 0.05, log2 ratio ≤ -1)
Conditions in all cases: compound concentration: 200 uM; treatment time: 3 h
USP34 = USP34 (UniProt Q70CQ2)
Method in brief: (§1)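 The table lists average log2 ratios of fragment over vehicle, from an unpaired t-test on global-median-normalised Spectronaut label-free quantities. Proteins with ≥2 unique peptides were used. Samples were HEK293T lysate (495 µg) treated in triplicate with fragment at 200 µM or vehicle for 3 h, then with Biotin-Ahx-Ub-VS (0.5 µM final) for 1 h, with labelled DUBs NeutrAvidin-enriched and run by diaPASEF LC-MS/MS.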

USP36 = molecular target: T1, USP36 (UniProt Q9P275)
T1 sequence (whole entry): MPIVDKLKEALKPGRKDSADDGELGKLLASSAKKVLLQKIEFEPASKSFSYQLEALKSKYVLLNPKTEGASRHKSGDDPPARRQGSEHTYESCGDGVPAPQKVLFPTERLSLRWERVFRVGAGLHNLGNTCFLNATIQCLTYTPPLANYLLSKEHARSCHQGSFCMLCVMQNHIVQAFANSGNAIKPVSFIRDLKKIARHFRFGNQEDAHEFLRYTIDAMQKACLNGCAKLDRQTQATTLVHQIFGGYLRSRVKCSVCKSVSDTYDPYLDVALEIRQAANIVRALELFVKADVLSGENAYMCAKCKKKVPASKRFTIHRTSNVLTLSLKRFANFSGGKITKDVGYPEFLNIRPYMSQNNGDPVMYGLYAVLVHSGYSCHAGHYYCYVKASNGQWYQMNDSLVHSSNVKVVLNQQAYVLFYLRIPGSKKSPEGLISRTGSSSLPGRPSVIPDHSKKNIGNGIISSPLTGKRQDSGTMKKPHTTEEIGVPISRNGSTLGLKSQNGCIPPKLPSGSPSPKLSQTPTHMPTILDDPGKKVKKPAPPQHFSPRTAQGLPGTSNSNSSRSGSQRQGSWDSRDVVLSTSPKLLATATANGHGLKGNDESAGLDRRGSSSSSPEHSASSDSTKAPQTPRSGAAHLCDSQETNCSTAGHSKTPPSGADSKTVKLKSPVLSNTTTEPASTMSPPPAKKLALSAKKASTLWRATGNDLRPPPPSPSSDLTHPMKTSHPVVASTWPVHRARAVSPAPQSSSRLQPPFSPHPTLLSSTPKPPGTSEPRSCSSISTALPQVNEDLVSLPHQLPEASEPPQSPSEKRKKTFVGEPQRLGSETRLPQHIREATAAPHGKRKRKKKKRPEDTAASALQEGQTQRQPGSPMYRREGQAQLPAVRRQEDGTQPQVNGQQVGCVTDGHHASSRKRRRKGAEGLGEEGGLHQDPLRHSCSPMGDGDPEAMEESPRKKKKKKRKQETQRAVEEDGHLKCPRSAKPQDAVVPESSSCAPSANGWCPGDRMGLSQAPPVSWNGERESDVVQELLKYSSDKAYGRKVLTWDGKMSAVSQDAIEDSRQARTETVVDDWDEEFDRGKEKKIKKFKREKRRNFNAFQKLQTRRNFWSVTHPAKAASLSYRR
Method in brief: as §1

USP38 = molecular target: T2, USP38 (UniProt Q8NB14)
T2 sequence (whole entry): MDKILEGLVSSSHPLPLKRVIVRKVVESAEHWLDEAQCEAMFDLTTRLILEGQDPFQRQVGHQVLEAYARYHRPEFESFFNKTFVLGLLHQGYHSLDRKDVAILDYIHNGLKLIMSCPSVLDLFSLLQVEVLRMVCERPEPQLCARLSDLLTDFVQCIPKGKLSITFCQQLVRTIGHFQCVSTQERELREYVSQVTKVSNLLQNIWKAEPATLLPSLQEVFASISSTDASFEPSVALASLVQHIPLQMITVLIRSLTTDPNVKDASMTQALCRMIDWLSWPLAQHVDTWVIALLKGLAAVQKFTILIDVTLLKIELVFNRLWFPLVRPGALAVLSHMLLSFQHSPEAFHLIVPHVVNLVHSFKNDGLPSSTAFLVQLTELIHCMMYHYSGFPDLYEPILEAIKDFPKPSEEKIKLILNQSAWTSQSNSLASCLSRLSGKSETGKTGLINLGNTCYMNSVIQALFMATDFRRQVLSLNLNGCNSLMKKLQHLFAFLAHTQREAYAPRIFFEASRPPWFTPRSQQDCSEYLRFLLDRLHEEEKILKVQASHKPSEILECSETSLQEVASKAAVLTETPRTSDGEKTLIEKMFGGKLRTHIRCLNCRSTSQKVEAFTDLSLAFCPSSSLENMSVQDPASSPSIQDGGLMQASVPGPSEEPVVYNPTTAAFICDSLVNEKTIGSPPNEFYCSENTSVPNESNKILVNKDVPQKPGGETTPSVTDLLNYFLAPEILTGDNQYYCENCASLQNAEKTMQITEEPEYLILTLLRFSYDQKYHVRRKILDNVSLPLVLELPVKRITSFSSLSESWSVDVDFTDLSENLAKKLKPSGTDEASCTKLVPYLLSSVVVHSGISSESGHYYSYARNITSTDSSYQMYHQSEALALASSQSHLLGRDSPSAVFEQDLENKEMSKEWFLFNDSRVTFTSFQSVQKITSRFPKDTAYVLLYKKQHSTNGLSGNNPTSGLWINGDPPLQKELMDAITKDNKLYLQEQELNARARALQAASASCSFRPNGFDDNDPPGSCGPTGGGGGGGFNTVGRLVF
Method in brief: as §1

USP39 = molecular target: T3, USP39 (UniProt Q53GS9)
T3 sequence (whole entry): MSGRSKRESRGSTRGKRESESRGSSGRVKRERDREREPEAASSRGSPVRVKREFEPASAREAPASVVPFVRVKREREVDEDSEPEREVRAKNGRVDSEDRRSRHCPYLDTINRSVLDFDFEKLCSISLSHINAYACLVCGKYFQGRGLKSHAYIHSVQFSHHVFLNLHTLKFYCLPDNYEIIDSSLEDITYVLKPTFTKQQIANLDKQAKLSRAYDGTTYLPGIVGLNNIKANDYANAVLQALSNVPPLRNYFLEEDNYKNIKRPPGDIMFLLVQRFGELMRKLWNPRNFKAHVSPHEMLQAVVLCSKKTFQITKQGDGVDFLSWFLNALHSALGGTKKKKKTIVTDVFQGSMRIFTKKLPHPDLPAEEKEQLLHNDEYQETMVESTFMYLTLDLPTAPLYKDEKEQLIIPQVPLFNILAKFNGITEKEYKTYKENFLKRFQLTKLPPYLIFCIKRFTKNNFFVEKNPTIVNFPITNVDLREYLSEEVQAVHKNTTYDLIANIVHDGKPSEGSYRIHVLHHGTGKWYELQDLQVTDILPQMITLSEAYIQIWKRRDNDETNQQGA
Method in brief: as §1

USP4 = molecular target: T4, USP4 (UniProt Q13107)
T4 sequence (whole entry): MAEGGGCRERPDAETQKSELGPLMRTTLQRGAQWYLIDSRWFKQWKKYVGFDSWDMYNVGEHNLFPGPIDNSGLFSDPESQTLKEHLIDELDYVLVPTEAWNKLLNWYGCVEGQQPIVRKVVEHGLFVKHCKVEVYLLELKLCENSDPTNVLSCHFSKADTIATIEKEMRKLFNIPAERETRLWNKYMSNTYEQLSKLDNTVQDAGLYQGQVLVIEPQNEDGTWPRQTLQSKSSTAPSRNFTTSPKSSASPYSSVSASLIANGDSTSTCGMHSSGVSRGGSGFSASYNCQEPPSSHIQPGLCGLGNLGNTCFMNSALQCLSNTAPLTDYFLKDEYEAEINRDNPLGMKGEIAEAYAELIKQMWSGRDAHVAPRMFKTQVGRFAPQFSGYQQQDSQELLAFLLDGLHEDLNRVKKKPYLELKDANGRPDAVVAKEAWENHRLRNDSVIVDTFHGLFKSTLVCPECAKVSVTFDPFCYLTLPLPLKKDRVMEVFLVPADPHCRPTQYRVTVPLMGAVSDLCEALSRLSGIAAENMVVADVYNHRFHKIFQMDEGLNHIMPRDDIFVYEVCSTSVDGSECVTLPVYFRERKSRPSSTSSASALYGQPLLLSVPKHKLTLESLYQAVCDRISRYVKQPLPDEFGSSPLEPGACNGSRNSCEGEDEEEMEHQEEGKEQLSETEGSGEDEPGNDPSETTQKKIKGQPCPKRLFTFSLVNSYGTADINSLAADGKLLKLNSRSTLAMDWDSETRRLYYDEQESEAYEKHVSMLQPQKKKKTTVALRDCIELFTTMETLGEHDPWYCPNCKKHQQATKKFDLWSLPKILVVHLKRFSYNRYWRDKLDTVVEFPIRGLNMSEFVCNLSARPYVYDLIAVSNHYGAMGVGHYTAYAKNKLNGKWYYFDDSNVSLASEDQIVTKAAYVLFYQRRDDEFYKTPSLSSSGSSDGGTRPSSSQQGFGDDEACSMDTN
Method in brief: as §1

Measured: log2 ratio of Biotin-Ahx-Ub-VS probe labelling

Sequence of USP34 (Q70CQ2 whole entry, the tested form may be a part): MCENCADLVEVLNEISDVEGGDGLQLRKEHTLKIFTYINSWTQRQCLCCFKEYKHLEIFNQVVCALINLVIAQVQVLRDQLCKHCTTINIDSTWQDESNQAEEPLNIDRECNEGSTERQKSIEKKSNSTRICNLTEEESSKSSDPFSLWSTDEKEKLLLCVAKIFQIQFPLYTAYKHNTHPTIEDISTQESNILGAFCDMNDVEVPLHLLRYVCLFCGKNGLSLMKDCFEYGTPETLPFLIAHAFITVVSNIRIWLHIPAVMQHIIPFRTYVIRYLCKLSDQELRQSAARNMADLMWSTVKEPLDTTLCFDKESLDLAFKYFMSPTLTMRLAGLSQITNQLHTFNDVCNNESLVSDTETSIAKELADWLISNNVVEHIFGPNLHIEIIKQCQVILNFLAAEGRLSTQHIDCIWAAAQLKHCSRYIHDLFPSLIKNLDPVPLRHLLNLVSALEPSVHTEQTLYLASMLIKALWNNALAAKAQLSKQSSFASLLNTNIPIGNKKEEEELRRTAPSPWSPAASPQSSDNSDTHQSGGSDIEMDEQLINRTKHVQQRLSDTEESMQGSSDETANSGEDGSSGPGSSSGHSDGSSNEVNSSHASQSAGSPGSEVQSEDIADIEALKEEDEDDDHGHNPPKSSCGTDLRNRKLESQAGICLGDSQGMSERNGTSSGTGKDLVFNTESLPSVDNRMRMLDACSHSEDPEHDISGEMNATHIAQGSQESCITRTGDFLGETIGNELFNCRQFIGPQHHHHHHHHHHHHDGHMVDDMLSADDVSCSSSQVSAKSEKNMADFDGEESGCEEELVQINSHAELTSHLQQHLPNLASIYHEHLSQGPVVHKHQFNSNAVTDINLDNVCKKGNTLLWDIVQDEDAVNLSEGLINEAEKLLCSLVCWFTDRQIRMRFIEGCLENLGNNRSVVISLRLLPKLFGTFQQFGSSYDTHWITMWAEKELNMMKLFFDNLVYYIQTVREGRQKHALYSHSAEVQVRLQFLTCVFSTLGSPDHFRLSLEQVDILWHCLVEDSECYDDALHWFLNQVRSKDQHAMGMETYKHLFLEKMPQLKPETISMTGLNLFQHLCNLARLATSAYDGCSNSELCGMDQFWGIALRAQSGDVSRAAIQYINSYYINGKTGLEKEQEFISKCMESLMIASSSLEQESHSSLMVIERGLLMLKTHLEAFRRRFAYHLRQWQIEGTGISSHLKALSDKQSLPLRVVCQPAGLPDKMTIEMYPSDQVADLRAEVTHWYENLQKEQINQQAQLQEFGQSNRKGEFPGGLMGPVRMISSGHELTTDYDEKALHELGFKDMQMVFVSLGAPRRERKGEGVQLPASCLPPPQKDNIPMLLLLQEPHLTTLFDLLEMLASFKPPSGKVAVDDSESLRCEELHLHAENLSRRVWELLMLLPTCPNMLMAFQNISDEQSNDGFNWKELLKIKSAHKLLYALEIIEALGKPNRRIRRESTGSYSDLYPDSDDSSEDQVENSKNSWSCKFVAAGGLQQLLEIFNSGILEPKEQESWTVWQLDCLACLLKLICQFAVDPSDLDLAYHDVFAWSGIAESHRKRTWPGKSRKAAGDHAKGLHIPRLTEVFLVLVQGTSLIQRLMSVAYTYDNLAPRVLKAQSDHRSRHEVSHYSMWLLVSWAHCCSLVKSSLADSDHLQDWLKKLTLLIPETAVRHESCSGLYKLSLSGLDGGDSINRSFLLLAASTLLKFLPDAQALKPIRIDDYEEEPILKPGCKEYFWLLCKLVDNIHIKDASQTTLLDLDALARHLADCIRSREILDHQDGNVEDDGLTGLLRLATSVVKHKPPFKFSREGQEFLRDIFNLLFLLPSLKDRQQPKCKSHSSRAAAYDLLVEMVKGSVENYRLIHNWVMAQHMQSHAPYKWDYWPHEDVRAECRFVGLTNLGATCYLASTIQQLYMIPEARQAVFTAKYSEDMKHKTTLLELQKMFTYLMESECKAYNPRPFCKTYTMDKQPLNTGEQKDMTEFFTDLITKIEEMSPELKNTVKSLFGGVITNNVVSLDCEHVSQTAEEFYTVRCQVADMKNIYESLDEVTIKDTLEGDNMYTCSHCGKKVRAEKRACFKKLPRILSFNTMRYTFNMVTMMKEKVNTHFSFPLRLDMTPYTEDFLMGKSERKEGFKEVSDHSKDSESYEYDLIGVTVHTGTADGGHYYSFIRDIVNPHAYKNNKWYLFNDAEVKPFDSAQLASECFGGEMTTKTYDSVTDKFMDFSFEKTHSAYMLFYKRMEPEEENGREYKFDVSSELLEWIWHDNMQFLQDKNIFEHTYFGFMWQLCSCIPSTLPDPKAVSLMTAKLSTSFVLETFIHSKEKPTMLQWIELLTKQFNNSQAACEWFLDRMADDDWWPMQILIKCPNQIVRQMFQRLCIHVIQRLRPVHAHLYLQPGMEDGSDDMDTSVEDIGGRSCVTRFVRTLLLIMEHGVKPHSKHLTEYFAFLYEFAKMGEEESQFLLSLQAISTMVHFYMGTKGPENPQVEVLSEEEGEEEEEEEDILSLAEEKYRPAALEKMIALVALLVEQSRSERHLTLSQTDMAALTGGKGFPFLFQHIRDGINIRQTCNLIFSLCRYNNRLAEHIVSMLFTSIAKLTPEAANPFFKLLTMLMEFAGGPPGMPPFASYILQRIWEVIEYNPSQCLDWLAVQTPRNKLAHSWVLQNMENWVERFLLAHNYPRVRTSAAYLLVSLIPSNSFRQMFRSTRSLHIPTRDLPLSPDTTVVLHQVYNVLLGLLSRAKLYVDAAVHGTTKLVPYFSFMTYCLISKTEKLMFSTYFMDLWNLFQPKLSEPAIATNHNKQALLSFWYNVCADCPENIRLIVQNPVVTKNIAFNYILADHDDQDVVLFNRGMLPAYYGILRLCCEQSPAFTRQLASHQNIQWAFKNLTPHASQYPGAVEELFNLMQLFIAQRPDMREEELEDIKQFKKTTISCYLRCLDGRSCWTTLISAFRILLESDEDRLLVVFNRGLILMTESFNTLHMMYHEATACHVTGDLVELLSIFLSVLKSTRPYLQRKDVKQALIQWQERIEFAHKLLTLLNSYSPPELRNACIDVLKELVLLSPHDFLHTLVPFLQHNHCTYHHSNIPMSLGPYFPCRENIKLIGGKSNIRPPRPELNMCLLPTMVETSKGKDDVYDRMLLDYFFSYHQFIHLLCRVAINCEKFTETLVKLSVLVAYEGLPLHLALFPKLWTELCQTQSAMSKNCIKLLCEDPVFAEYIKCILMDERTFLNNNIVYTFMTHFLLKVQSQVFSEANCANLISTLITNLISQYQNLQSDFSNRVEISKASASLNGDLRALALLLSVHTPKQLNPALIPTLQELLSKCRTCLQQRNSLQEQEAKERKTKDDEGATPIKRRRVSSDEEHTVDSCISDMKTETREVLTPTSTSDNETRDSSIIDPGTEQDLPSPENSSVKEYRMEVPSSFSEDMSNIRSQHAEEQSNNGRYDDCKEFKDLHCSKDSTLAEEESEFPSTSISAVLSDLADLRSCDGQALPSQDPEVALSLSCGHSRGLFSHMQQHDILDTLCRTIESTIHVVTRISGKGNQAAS

Cl.O=C(CCl)N1CCn2cncc2C1
inactive: USP34 -0.401 | USP36 -0.24 | USP38 -0.142 | USP39 -0.167 | USP4 -0.285
